# Data published in the supplement of paper PMC8728848.
# The sample as a whole holds a higher share of the strongest signals than the screen did.
# B1: Pwp3 (Candida glabrata) (protein)
# chain: MGSSHHHHHHSSGLVPRGSHMASKNPVDFTTVCQFPDNFSKKPGFLATTARLGLWITGNSYKELLNYPGTFTLTTQQASTTTPNIQLRGTDLFTTIYGLTVYPLYLLVELQGYFVPTQSGMYTFSLTGSDDAAIIFIGNPSTFPCDAFKTWPQATANDITVTDSINPSRTLYMVKGVAYPLRIAYYNGLGNGVLNAAFTDPSGTKRTDWNGYIWQYDQCSTCTYK
# Columns and labels:
# Assay in all cases: glycan array binding signal (z-score within array); higher = stronger binding
# Details in all cases: glycan notation: IUPAC condensed, linker removed
# [1] = biological target: Gal3S(b1-4)[Fuc(a1-3)]GlcNAc6S
# Summary of the method: (§1)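 Glycan array data were curated from 3228 arrays in the Consortium for Functional Glycomics database and kept only where the protein sequence was available. Glycan names were converted to IUPAC-condensed notation, and columns mapping to the same glycan were averaged. The binding signal is a within-array Z-score, averaged across arrays of the same protein sequence at different concentrations or buffers and across linkers. Negative Z-scores can be read as non-binding.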
# [2] = biological target: Gal6S(b1-4)Glc6S
# Summary of the method: as §1
# [3] = biological target: Gal6S(b1-4)GlcNAc
# Summary of the method: as §1
# [4] = biological target: GlcNAc(b1-2)Man(a1-3)[GlcNAc(b1-4)][GlcNAc(b1-2)Man(a1-6)]Man(b1-4)GlcNAc(b1-4)[Fuc(a1-6)]GlcNAc
# Summary of the method: as §1
# [5] = biological target: GlcNAc(b1-3)Gal(b1-4)GlcNAc(b1-3)Gal(b1-4)GlcNAc(b1-3)Gal(b1-4)GlcNAc(b1-2)[GlcNAc(b1-3)Gal(b1-4)GlcNAc(b1-3)Gal(b1-4)GlcNAc(b1-3)Gal(b1-4)GlcNAc(b1-6)]Man(a1-6)[GlcNAc(b1-3)Gal(b1-4)GlcNAc(b1-3)Gal(b1-4)GlcNAc(b1-3)Gal(b1-4)GlcNAc(b1-2)Man(a1-3)]Man(b1-4)GlcNAc(b1-4)[Fuc(a1-6)]GlcNAc
# Summary of the method: as §1
# [6] = biological target: GlcNAc(b1-3)Gal(b1-4)GlcNAc(b1-3)Gal(b1-4)GlcNAc(b1-3)Gal(b1-4)GlcNAc(b1-3)Gal(b1-4)GlcNAc(b1-2)Man(a1-3)[GlcNAc(b1-3)Gal(b1-4)GlcNAc(b1-3)Gal(b1-4)GlcNAc(b1-3)Gal(b1-4)GlcNAc(b1-3)Gal(b1-4)GlcNAc(b1-2)Man(a1-6)]Man(b1-4)GlcNAc(b1-4)GlcNAc
# Summary of the method: as §1
# [7] = biological target: GlcNAc(b1-3)Gal(b1-4)GlcNAc(b1-3)Gal(b1-4)GlcNAc(b1-3)Gal(b1-4)GlcNAc(b1-3)Gal(b1-4)GlcNAc(b1-2)[GlcNAc(b1-3)Gal(b1-4)GlcNAc(b1-3)Gal(b1-4)GlcNAc(b1-3)Gal(b1-4)GlcNAc(b1-3)Gal(b1-4)GlcNAc(b1-6)]Man(a1-6)[GlcNAc(b1-3)Gal(b1-4)GlcNAc(b1-3)Gal(b1-4)GlcNAc(b1-3)Gal(b1-4)GlcNAc(b1-3)Gal(b1-4)GlcNAc(b1-2)Man(a1-3)]Man(b1-4)GlcNAc(b1-4)[Fuc(a1-6)]GlcNAc
# Summary of the method: as §1
# [8] = biological target: Man(a1-2)Man(a1-2)Man(a1-6)[Man(a1-3)]Man
# Summary of the method: as §1
# [9] = biological target: Man(a1-2)Man(a1-6)[Man(a1-3)]Man(a1-6)[Man(a1-2)Man(a1-2)Man(a1-3)]Man(b1-4)GlcNAc(b1-4)GlcNAc
# Summary of the method: as §1
# [10] = biological target: Man(a1-3)[Man(a1-6)]Man(a1-6)[Man(a1-3)]Man
# Summary of the method: as §1
# [11] = biological target: Man(a1-6)Man
# Summary of the method: as §1
# [12] = biological target: Neu5Ac(a2-3)Gal(b1-4)GlcNAc(b1-3)Gal(b1-4)GlcNAc(b1-3)GalNAc
# Summary of the method: as §1
# [13] = biological target: Neu5Ac(a2-3)Gal(b1-4)GlcNAc(b1-3)Gal(b1-4)GlcNAc(b1-6)[Gal(b1-3)]GalNAc
# Summary of the method: as §1
# [14] = biological target: Neu5Ac(a2-3)Gal(b1-4)[Fuc(a1-3)]GlcNAc
# Summary of the method: as §1
# [15] = biological target: Neu5Ac(a2-3)Gal6S(b1-4)[Fuc(a1-3)]GlcNAc
# Summary of the method: as §1
# [16] = biological target: Neu5Ac(a2-6)Gal(b1-4)GlcNAc(b1-2)Man(a1-3)Man(b1-4)GlcNAc(b1-4)GlcNAc
# Summary of the method: as §1
# [17] = biological target: Neu5Ac(a2-6)Gal(b1-4)GlcNAc(b1-3)Gal(b1-4)GlcNAc(b1-6)[Gal(b1-3)]GalNAc
# Summary of the method: as §1
# [18] = biological target: Neu5Ac(a2-8)Neu5Ac(a2-3)[GalNAc(b1-4)]Gal(b1-4)Glc
# Summary of the method: as §1
# [19] = biological target: Neu5Ac(a2-8)Neu5Ac(a2-8)Neu5Ac(a2-3)Gal(b1-4)Glc
# Summary of the method: as §1
# [20] = biological target: Neu5Ac(b2-6)Gal(b1-4)GlcNAc
# Summary of the method: as §1
# [21] = biological target: Neu5Gc(a2-8)Neu5Gc(a2-3)Gal(b1-4)GlcNAc
# Summary of the method: as §1
binder,measurement,setting,value
B1,glycan array binding signal (z-score),[1],-0.535
same,glycan array binding signal (z-score),[2],6.29
same,glycan array binding signal (z-score),[3],0.319
same,glycan array binding signal (z-score),[4],-0.195
same,glycan array binding signal (z-score),[5],1.66
same,glycan array binding signal (z-score),[6],-0.439
same,glycan array binding signal (z-score),[7],4.05
same,glycan array binding signal (z-score),[8],-0.335
same,glycan array binding signal (z-score),[9],-0.066
same,glycan array binding signal (z-score),[10],4.4
same,glycan array binding signal (z-score),[11],-0.259
same,glycan array binding signal (z-score),[12],-0.424
same,glycan array binding signal (z-score),[13],2.29
same,glycan array binding signal (z-score),[14],0.139
same,glycan array binding signal (z-score),[15],-0.332
same,glycan array binding signal (z-score),[16],-0.617
same,glycan array binding signal (z-score),[17],0.018
same,glycan array binding signal (z-score),[18],4.12
same,glycan array binding signal (z-score),[19],-1.21
same,glycan array binding signal (z-score),[20],0.194
same,glycan array binding signal (z-score),[21],0.001
